KCNH2 3.1 block: blocks the human KCNH2 3.1 channel isoform; U2OS KCNH2 3.1, thallium flux FluxOr; hits give low values; activity change, % (tested at about 1.8 µM); actives 0.95% (n = 340,000);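 active means maximum activity change below -70%; inconclusive means maximum activity change from -70% to -50%; inactive means maximum activity change above -50%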;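 further: thallium influx rate constant from kinetic fluorescence after stimulation buffer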
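Kinetic fluorescence (2 min after stimulation buffer) measures Tl+ influx through KCNH2 3.1 expressed by viral transduction in U2OS cells; the rate constant is normalized against DMSO controls serving as positive and negative references.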
MCF10A rerep: induces DNA re-replication in MCF 10a normal breast cells | Potency, µM (series often up to 46.1 µM), actives largely listed as activators | AID 624296 | actives 2.9% (n = 350,000) | MCF 10A DNA re-replication, Hoechst nuclear intensity, 48 h; further: nearly all actives have a fitted effect of over 50% in size
KB-3-1 cytotox: KB-3-1 parental cell cytotoxicity; KB-3-1 viability, CellTiter-Glo ATP luminescence, 72 h; Potency, µM (series often up to 46.1 µM), hits mostly cytotoxic; actives 1.4% (n = 400,000); AID 1347075; further: nearly all actives have a fitted effect of over 60% in size
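Screening of KB-3-1 cells (DMEM, 10% FBS, phenol-red free) ran from lowest to highest compound concentration; after 72 h at 37 °C viability was read luminescently and curves fitted.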
KB-V1 cytotox: KB-V1 MDR subline cytotoxicity; KB-V1 MDR cells viability, CellTiter-Glo, 72 h; Potency, µM (doses to about 46.1 µM), hits mostly cytotoxic; actives 3.4% (n = 400,000); further: nearly all actives have a fitted effect of over 60% in size
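KB-V1 cells (P-gp-expressing MDR subline of KB-3-1) in phenol-red-free DMEM with 10% FBS were exposed to library compounds over a concentration series for 72 h at 37 degrees C. Viability read by CellTiter-Glo luminescence; concentration-effect curves fitted after normalization.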
hERG WT inh: inhibitors of human wildtype KCNH2 potassium channel; U2OS, BacMam KCNH2, thallium flux FluxOr; hits give low values; actives 0.37% (n = 340,000); Q12809; activity change, % at 1.84 µM;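 active means maximum activity change below -70%; inconclusive means maximum activity change between -70% and -50%; inactive means maximum activity change above -50%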
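U2OS cells transduced with wild-type KCNH2 virus are loaded with FluxOr dye for 45 min, and thallium flux is measured in kinetic reads before and after stimulation buffer. Rate constants are normalized to DMSO controls.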
SW480 rerep: induces DNA re-replication in SW480 colon adenocarcinoma cells. SW480 DNA re-replication, Hoechst DNA content imaging, 48 h. Potency, µM (titrated, usually from 46.1 µM), actives largely listed as activators. actives 1.8% (n = 340,000); further: nearly all actives have a fitted effect of over 55% in size
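Treated cells incubate 48 hr (37 C, 5% CO2), are stained 40 min with Hoechst, and nuclear fluorescence is enumerated; a rise in nuclei with high DNA signal marks re-replication.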
A number is an active result; ! = not active in a repeat. In the library only some 7.6% were active in any assay of this set; here they are far more common. Unless noted, the call rests on the fitted dose curve; in most records, active means well fitted curve in the direction sought with a large enough effect; inconclusive means small, poorly fitted or top-dose-only effect, or another doubt; inactive means no such curve, though single readings can be large; an effect the other way counts as inactive or inconclusive.

What do the screens show for `CCCOc1ccc(N2C(=O)CC(N3CCN(c4ccc([N+](=O)[O-])cc4)CC3)C2=O)cc1` (configuration not stated)?
KCNH2 3.1 block: inconclusive; MCF10A rerep: inactive; KB-3-1 cytotox: inactive; KB-V1 cytotox: inactive; hERG WT inh: inactive; SW480 rerep: inactive

What do the screens show for `COc1ccc(NC(=O)Cn2nnc(-c3ccccc3NS(=O)(=O)c3ccccc3)n2)cc1`?
KCNH2 3.1 block: inactive; MCF10A rerep: inactive; KB-3-1 cytotox: 23µM; KB-V1 cytotox: 2.9µM; hERG WT inh: inactive; SW480 rerep: inactive

Results for COc1ccc(NC(=O)CN(C)C(=O)CCC2CCCC2)cc1 ?
KCNH2 3.1 block: inactive; MCF10A rerep: inactive; KB-3-1 cytotox: inactive; KB-V1 cytotox: inactive; hERG WT inh: inactive; SW480 rerep: inactive

How did O=C(Nc1ccccc1[N+](=O)[O-])c1cc(S(=O)(=O)N2CCOCC2)cs1 do in these assays?
KCNH2 3.1 block: inactive; MCF10A rerep: 23µM; hERG WT inh: inactive; SW480 rerep: inconclusive

What do the screens show for `Cc1ccc(CNC(=O)c2ccc3c(=O)n(-c4ccccc4)c(=O)[nH]c3c2)cc1`?
KB-3-1 cytotox: inactive; KB-V1 cytotox: inactive

What do the screens show for `Cc1cc(C(=O)CSc2nc3ccccc3[nH]2)c(C)n1Cc1ccco1`?
KCNH2 3.1 block: inactive; MCF10A rerep: inactive; KB-3-1 cytotox: inconclusive; KB-V1 cytotox: 2.1µM; hERG WT inh: inactive; SW480 rerep: inactive

Results for O=c1c2ccccc2nc(/C=C/c2cccc3ccccc23)n1-c1ccc(F)cc1F ?
KB-3-1 cytotox: inactive; KB-V1 cytotox: inactive

What do the screens show for `COc1ccc(-c2cc(-c3ccccc3)c(C#N)c(S(C)=O)n2)cc1` (configuration not stated)?
KCNH2 3.1 block: inactive; MCF10A rerep: 5.2µM; KB-3-1 cytotox: inconclusive; KB-V1 cytotox: inactive; hERG WT inh: inactive; SW480 rerep: inconclusive

Results for Cc1cnc(NC(=O)CCc2ccccc2)s1 ?
KCNH2 3.1 block: inactive; MCF10A rerep: 10µM; KB-3-1 cytotox: inconclusive; KB-V1 cytotox: inactive; hERG WT inh: inactive; SW480 rerep: 13µM

How did CCOCCCNC(=S)Nc1ccc2nc(N3CCCC3)cc(C)c2c1 do in these assays?
KCNH2 3.1 block: inactive; MCF10A rerep: inactive; KB-3-1 cytotox: inactive; KB-V1 cytotox: 7.31µM; hERG WT inh: inactive; SW480 rerep: inactive

How did COc1ccc(C=NNc2ccc([N+](=O)[O-])cc2S(=O)(=O)Nc2ccccc2C(=O)O)cc1OC do in these assays?
KCNH2 3.1 block: inactive; MCF10A rerep: 18µM; KB-3-1 cytotox: inactive; KB-V1 cytotox: inactive; hERG WT inh: inactive; SW480 rerep: inactive

Results for C[C@@]12C(=O)Nc3ccc(F)cc3C(=O)N1[C@H]1c3ccccc3OC[C@@H]1[C@@H]2c1ccccc1 ?
KCNH2 3.1 block: inactive; MCF10A rerep: inactive; KB-3-1 cytotox: inactive; KB-V1 cytotox: inactive; hERG WT inh: inactive; SW480 rerep: inactive

What do the screens show for `CCOC(=O)N1CCN(C(c2ccnc3ccccc23)c2nnnn2-c2ccc3c(c2)OCCO3)CC1` (configuration not stated)?
KB-3-1 cytotox: inconclusive; KB-V1 cytotox: 18µM

Results for COc1cc(OC)cc(C(=O)Nc2ccc3c(c2)OCCO3)c1 ?
KCNH2 3.1 block: inactive; MCF10A rerep: inactive; KB-3-1 cytotox: 16.4µM!; KB-V1 cytotox: 9.2µM!; hERG WT inh: inactive; SW480 rerep: inactive

What do the screens show for `COc1ccccc1CN(Cc1cc2cc(C)ccc2[nH]c1=O)Cc1nnnn1CC1CCCO1` (configuration not stated)?
KCNH2 3.1 block: inactive; MCF10A rerep: inconclusive; KB-3-1 cytotox: inactive; KB-V1 cytotox: 21µM; hERG WT inh: inactive; SW480 rerep: inactive

Results for CCc1ccc(NC(=O)CN2C(=O)c3ccccc3Sc3ccc(C(=O)N4CCCC4)cc32)cc1 ?
KB-3-1 cytotox: inactive; KB-V1 cytotox: inactive

How did CCc1ccccc1NC(=O)Nc1ccc2snnc2c1 do in these assays?
KB-3-1 cytotox: inactive; KB-V1 cytotox: inactive

How did CC1CCCCN1C(=O)CSc1nc2ccsc2c(=O)n1Cc1ccccn1 (configuration not stated) do in these assays?
KCNH2 3.1 block: inactive; MCF10A rerep: inactive; KB-3-1 cytotox: inactive; KB-V1 cytotox: 18.4µM; hERG WT inh: inactive; SW480 rerep: inactive

Results for O=C(Nc1ccccc1C(=O)NC1CCCCC1)c1ccccc1 ?
KCNH2 3.1 block: inactive; MCF10A rerep: inactive; KB-3-1 cytotox: inactive; KB-V1 cytotox: inactive; hERG WT inh: inactive; SW480 rerep: inactive

What do the screens show for `CCc1nnc(NC(=O)c2ccc(C)o2)s1`?
KCNH2 3.1 block: inactive; MCF10A rerep: inactive; KB-3-1 cytotox: inactive; KB-V1 cytotox: inactive; hERG WT inh: inactive; SW480 rerep: inactive

What do the screens show for `COc1ccccc1NS(=O)(=O)c1ccc(N/N=C/C=C/c2ccccc2[N+](=O)[O-])c([N+](=O)[O-])c1`?
KCNH2 3.1 block: inactive; MCF10A rerep: inactive; KB-3-1 cytotox: inactive; KB-V1 cytotox: inactive; hERG WT inh: inactive; SW480 rerep: inactive

How did CCOC(=O)c1c(C)[nH]c(C)c1S(=O)(=O)N1CCC(C(=O)N2CCN(c3cc(C)ccc3C)CC2)CC1 do in these assays?
KB-3-1 cytotox: 16µM; KB-V1 cytotox: inactive

What do the screens show for `O=C(NCc1ccc(-c2nc3ccccc3s2)cc1)c1ccco1`?
KCNH2 3.1 block: inactive; MCF10A rerep: inactive; KB-3-1 cytotox: inactive; KB-V1 cytotox: 23µM; hERG WT inh: inactive; SW480 rerep: inactive

How did CCCCc1c(-c2ccccc2OC)ncn1CCc1cccc(F)c1 do in these assays?
KB-3-1 cytotox: inconclusive; KB-V1 cytotox: 16.4µM

Results for O=C(Nc1ncccc1O)c1ccc2c(c1)OCCO2 ?
KCNH2 3.1 block: inactive; MCF10A rerep: inactive; KB-3-1 cytotox: 4.1µM; KB-V1 cytotox: inconclusive; hERG WT inh: inactive; SW480 rerep: inactive

Results for C=CCn1c(-c2ccc(OC)cc2)csc1=Nc1c(C)n(C)n(-c2ccccc2)c1=O ?
KCNH2 3.1 block: inactive; MCF10A rerep: inactive; KB-3-1 cytotox: 16µM; KB-V1 cytotox: 8.2µM; hERG WT inh: inactive; SW480 rerep: inactive

Results for Cc1oc2c(cc(NS(=O)(=O)c3cccs3)c3ccccc32)c1C(=O)OC(C)C ?
KCNH2 3.1 block: inactive; MCF10A rerep: 13µM; KB-3-1 cytotox: inactive; KB-V1 cytotox: inactive; hERG WT inh: inactive; SW480 rerep: inactive

How did COc1ccc(-c2noc(C3CCCN(S(=O)(=O)c4cccc(Cl)c4)C3)n2)cc1OC (configuration not stated) do in these assays?
MCF10A rerep: inconclusive; KB-3-1 cytotox: inconclusive; KB-V1 cytotox: 5.2µM; hERG WT inh: inactive; SW480 rerep: inactive

Results for COc1ccc2nc(C)cc(SCC(=O)NNC(=O)COc3ccccc3)c2c1 ?
KCNH2 3.1 block: inactive; MCF10A rerep: inactive; KB-3-1 cytotox: inactive; KB-V1 cytotox: inconclusive; hERG WT inh: inactive; SW480 rerep: inactive
